The results in this text go back to ChEMBL document CHEMBL2218924, “A broad activity screen in support of a chemogenomic map for kinase signalling research and drug discovery” (Biochem J, 2013).

Assay [1] deals with T1, Serine/threonine-protein kinase TBK1 (Homo sapiens) (UniProt Q9UHD2).
T1 sequence (whole entry): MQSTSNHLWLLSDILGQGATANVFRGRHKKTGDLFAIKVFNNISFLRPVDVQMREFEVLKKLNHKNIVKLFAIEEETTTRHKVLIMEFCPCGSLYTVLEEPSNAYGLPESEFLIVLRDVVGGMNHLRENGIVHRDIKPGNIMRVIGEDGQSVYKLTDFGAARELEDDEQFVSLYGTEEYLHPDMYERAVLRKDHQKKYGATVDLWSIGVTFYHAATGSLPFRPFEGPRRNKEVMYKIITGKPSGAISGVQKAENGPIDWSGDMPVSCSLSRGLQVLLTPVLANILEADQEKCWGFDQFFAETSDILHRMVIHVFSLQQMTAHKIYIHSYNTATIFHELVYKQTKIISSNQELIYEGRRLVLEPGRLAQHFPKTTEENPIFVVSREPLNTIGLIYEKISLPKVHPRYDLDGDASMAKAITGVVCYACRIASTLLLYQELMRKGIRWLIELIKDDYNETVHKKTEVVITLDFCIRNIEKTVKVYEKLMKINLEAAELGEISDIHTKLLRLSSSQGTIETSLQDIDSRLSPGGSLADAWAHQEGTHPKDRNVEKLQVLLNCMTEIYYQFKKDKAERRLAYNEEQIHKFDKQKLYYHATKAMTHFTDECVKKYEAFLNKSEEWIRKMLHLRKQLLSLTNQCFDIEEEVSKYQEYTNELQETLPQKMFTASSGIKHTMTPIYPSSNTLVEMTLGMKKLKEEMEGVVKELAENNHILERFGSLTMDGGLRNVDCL
The following applies: at 10 µM.

In assay [2] the target is T2, TGF-beta receptor type-1 (Homo sapiens) (UniProt P36897).
T2 sequence (whole entry): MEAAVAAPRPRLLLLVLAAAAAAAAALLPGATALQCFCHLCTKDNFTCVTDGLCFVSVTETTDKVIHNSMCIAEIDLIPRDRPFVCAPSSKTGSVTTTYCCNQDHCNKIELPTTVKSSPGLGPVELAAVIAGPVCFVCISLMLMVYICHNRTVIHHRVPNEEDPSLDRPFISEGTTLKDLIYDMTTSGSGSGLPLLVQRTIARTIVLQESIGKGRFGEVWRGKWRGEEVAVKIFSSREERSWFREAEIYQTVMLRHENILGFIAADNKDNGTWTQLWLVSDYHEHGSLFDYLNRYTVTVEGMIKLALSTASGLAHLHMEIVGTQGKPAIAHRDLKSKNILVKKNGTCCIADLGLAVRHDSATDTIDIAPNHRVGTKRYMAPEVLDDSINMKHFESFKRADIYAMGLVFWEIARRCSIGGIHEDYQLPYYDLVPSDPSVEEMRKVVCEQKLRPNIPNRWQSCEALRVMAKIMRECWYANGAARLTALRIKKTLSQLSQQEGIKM
The following applies: at 1 µM.

Assay [3] concerns the target T2, TGF-beta receptor type-1 (Homo sapiens). Conditions: at 10 µM.
Assay [4] concerns the target Insulin-like growth factor 1 receptor (Homo sapiens) (UniProt P08069). The following applies: at 1 µM.
Assay [5] shares this target. Conditions: at 10 µM.
The target in assay [6] is T3, Inhibitor of nuclear factor kappa-B kinase subunit alpha (Homo sapiens) (UniProt O15111).
T3 sequence (whole entry): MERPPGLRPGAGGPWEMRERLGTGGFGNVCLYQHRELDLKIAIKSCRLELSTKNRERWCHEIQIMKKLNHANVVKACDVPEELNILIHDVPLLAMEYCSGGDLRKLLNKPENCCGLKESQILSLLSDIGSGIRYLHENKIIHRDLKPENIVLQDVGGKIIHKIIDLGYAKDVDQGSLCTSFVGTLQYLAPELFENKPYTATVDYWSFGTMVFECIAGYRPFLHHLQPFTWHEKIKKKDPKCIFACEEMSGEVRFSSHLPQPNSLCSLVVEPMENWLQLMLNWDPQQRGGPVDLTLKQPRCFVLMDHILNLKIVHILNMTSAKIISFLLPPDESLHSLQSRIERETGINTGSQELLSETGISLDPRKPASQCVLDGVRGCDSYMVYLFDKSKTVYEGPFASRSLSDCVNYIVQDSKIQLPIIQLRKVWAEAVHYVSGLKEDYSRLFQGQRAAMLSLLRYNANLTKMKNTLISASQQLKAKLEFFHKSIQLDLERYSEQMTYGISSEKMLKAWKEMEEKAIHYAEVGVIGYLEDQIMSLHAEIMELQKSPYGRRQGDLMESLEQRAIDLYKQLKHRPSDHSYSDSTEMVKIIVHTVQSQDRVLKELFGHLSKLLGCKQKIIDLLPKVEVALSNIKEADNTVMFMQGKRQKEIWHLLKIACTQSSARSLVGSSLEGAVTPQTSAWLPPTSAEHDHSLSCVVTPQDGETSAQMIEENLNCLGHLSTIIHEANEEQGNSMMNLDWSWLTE
The following applies: at 1 µM.

The target of assay [7] is T3, Inhibitor of nuclear factor kappa-B kinase subunit alpha (Homo sapiens). Conditions: at 10 µM.
Assay [8] has as its target T4, Inhibitor of nuclear factor kappa-B kinase subunit beta (Homo sapiens) (UniProt O14920).
T4 sequence (whole entry): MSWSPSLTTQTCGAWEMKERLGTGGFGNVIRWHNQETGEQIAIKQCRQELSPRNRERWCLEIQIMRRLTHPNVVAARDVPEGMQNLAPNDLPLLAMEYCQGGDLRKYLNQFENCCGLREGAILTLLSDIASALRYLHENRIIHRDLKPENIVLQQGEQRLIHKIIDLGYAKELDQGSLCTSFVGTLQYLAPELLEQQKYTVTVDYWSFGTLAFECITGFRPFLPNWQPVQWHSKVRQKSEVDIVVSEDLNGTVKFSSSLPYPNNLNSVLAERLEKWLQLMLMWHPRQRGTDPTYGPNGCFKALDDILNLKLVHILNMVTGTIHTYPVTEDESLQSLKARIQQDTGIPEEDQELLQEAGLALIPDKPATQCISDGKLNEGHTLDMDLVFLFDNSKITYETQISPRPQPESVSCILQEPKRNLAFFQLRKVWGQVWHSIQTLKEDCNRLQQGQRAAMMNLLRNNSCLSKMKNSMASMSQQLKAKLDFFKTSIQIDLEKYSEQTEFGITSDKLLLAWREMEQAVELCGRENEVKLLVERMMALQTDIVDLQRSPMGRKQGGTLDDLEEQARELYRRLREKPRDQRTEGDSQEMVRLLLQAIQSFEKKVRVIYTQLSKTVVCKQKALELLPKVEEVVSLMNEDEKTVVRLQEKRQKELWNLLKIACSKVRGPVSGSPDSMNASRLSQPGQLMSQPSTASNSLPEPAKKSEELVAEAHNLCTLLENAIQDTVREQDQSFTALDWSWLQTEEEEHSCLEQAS
Conditions: at 1 µM.

The target in assay [9] is T4, Inhibitor of nuclear factor kappa-B kinase subunit beta (Homo sapiens). Conditions: at 10 µM.
Assay [10] addresses Insulin receptor (Homo sapiens) (UniProt P06213). The following applies: at 1 µM.

Chain of Insulin-like growth factor 1 receptor (Homo sapiens) (P08069 31-736 limits assumed): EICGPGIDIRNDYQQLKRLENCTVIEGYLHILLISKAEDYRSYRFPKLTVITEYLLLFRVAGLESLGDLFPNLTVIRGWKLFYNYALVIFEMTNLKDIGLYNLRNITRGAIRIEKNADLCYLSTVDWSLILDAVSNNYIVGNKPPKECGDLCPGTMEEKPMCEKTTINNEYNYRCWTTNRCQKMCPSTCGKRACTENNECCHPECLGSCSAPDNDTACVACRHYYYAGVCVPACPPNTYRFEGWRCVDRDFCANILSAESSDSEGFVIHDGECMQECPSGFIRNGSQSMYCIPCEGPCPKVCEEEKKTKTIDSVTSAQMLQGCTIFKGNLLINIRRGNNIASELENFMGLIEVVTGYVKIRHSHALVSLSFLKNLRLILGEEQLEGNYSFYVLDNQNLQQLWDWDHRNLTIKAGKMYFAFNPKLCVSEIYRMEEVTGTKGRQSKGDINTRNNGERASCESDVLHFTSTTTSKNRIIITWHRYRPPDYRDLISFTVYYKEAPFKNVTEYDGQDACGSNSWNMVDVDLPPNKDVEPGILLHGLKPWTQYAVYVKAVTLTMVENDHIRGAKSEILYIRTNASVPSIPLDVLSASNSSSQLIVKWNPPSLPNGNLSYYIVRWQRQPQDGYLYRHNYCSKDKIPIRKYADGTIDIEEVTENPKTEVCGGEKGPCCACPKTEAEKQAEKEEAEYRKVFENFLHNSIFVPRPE
Chain of Insulin-like growth factor 1 receptor (Homo sapiens) (P08069 741-1367 limits assumed): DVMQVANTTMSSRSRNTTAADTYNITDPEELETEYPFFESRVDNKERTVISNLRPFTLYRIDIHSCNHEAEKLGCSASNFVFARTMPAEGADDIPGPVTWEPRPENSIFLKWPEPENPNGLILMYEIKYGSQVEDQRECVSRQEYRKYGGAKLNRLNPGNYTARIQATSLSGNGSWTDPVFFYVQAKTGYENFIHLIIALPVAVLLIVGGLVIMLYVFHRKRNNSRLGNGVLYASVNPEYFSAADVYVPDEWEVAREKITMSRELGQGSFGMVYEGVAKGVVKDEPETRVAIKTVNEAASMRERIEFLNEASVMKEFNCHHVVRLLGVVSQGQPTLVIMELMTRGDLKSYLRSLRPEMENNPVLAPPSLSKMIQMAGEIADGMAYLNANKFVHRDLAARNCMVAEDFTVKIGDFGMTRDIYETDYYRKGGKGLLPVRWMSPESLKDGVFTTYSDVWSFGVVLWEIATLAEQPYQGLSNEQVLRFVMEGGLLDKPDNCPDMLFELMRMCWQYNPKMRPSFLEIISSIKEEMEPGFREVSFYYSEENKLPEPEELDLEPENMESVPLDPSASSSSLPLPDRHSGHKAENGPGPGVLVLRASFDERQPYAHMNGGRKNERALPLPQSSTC
Chain of Insulin receptor (Homo sapiens) (P06213 28-758 limits assumed): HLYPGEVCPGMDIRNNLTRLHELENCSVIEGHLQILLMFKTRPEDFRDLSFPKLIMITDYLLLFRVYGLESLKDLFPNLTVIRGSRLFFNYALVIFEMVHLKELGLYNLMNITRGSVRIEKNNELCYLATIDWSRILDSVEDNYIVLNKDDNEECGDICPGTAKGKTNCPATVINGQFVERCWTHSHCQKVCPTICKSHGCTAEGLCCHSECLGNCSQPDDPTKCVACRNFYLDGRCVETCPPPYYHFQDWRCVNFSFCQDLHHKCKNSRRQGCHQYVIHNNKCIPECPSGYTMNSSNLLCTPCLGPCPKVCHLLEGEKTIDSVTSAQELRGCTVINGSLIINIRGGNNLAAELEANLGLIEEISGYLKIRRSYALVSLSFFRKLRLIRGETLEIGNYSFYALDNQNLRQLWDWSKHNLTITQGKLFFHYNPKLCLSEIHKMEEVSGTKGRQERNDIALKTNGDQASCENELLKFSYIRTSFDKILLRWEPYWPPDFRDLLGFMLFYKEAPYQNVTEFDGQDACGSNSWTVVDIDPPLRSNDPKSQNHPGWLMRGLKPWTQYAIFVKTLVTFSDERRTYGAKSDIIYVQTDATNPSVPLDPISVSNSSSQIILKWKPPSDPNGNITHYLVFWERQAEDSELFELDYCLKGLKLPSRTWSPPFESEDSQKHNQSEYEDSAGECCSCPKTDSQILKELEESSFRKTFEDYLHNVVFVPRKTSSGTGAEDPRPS
Chain of Insulin receptor (Homo sapiens) (P06213 763-1382 limits assumed): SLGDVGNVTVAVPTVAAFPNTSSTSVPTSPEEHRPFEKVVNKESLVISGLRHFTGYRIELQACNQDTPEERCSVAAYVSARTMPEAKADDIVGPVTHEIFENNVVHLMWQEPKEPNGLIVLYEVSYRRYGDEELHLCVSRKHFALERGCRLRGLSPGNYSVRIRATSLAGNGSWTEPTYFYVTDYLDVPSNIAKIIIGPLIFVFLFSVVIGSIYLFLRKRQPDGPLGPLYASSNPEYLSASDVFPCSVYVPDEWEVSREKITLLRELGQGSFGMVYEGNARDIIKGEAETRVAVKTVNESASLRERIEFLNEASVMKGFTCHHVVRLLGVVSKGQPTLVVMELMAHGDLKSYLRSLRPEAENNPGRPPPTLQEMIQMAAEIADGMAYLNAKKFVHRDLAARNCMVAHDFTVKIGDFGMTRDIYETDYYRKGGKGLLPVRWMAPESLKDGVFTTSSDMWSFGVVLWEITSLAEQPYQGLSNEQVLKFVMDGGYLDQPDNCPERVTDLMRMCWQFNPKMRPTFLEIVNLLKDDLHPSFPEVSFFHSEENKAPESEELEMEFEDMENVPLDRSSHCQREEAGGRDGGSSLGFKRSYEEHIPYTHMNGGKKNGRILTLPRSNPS

As to `COc1ccc(OC)c2c(=S)c3ccccc3[nH]c12`, the residual activity in assay [1] is 67%; in assay [2], 101%; in assay [3], 81%; in [4], 98%; in assay [5] it was 101%; in assay [6], 99%. Moreover, the residual activity was found to be 102% in [7], 95% in [8], 95% in assay [9] and 99% in assay [10].
